Assay outcomes (PubChem)
Shown is part of a subset that was picked to be rich in hits.
IDE exosite FP: insulin-degrading enzyme (human) exo-site inhibition; z-score at 20 µM; P14735; hit rate 6.3% among 17,000; purified IDE, FL-6b probe fluorescence polarization; active compounds read low;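 active = z-score of -3 or lower, meaning strong loss of probe binding signal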;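 also: His-tagged human IDE residues 42-1019 made in E. coli with 30 nM FL-6b probe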
Target sequence (P14735 42-1019 limits assumed): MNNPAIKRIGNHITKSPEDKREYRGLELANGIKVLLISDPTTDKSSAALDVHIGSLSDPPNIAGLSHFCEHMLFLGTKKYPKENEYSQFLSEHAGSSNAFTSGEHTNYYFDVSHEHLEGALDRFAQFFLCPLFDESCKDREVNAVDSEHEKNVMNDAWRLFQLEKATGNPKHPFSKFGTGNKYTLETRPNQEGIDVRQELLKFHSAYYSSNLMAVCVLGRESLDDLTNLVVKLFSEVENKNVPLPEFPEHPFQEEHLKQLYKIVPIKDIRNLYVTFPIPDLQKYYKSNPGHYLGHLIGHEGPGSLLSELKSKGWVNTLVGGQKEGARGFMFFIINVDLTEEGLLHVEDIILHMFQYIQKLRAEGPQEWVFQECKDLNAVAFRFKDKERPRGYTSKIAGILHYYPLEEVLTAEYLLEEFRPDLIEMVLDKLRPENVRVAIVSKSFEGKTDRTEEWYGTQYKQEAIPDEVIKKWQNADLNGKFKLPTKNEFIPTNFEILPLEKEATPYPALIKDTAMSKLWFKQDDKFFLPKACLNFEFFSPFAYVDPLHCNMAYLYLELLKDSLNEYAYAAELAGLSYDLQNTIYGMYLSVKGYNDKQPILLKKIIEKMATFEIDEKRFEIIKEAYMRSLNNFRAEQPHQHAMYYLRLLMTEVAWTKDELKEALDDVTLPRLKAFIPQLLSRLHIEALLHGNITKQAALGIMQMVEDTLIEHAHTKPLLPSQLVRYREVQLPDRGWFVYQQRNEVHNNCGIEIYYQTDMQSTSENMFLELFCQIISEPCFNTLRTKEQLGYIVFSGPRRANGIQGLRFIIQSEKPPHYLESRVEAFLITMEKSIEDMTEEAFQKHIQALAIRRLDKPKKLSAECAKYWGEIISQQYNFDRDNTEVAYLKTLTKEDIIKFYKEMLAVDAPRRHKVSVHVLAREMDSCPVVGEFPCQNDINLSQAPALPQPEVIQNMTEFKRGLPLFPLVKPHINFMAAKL
* hit, by the source's call.

SMILES	IDE exosite FP
O=C(NC1CCCCC1)N1CC(=O)N2[C@@H](CO)[C@H](c3ccc(-c4ccccc4)cc3)[C@@H]2C1	-0.88
CC(C)C#Cc1ccc([C@H]2[C@@H](C#N)N(C(=O)CN(C)C)[C@@H]2CO)cc1	2.4
C/C=C/c1ccc([C@H]2[C@@H](CNC(C)=O)N(C(=O)Cc3ccncc3)[C@H]2CO)cc1	0.51
C[C@@H](O)C#Cc1ccc([C@@H]2[C@H](CO)N3CCCCN(CC4CCOCC4)C[C@@H]23)cc1	1.4
COc1ccccc1-c1ccc([C@H]2[C@@H](CO)N3CCCCN(C(=O)CN4CCOCC4)C[C@@H]23)cc1	0.41
CC(C)C#Cc1ccc([C@H]2[C@H]3CN(C(=O)Cc4cccnc4)CC(=O)N3[C@H]2CO)cc1	3.7
COc1ccc(C#Cc2ccc3c(c2)[C@@H]2[C@@H](CCN2S(=O)(=O)c2ccccc2C)[C@H](CO)N3C)cc1	2.2
O=C(c1cccnc1)N1CC[C@@H]2[C@@H](CO)Nc3ccc(C4=CCCCC4)cc3[C@@H]21	1
COc1ccc(C#Cc2ccc([C@@H]3[C@@H](CO)N4CCCCN(C(=O)Nc5ccccc5F)C[C@@H]34)cc2)cc1	0.14
Cc1cc(C(=O)Nc2ccc3c(c2)C(=O)N(C)[C@@H]2CC[C@H](CC(=O)O)O[C@@H]2CO3)no1	1.3
CN(C)C(=O)c1cccc(-c2ccc([C@@H]3[C@@H](CO)N(C(=O)C4CCC4)[C@H]3C#N)cc2)c1	1.7
N#C[C@H]1[C@@H](c2ccccc2-c2cccc(F)c2)[C@@H](CO)N1C(=O)C1CCC1	2.8
Cc1noc(C)c1NC(=O)N1C[C@H](O)COC[C@H]2O[C@H](CC(=O)N[C@@H]3CCN(Cc4ccccc4)C3)CC[C@@H]21	-0.15
COc1ccc(C#Cc2ccc([C@H]3[C@@H](CO)N4C(=O)CN(C(=O)C5CCOCC5)C[C@@H]34)cc2)cc1	4.3
COCC(=O)N(C[C@H]1N[C@@H](CO)[C@@H]1c1ccc(-c2cccnc2)cc1)C(C)C	-0.77
Cc1ccc(-c2ccc([C@@H]3[C@H](CO)N4CCCCN(C(=O)c5ccncc5)C[C@@H]34)cc2)cc1	-1.2
Cc1ccccc1-c1ccc([C@H]2[C@H](CO)N3CCCCN(S(=O)(=O)Cc4ccccc4)C[C@@H]23)cc1	-1.3
N#C[C@H]1[C@H](c2ccccc2)[C@H](CO)N1C(=O)Cc1ccccc1	1.7
COc1ccc2c3c([nH]c2c1)[C@@H](CO)N(S(C)(=O)=O)CC31CN(C(=O)Cc2cccnc2)C1	0.033
O=C(C1CCOCC1)N1CC(=O)N2[C@H](CO)[C@@H](c3ccc(-c4ccccc4F)cc3)[C@@H]2C1	-4.8*
O=C(Cc1ccccn1)N1CC2(C1)[C@@H](c1ccccc1)[C@H](CO)N2C(=O)c1ccncc1	-3.6*
O=S(=O)(c1ccccc1)N1CCCCN2[C@H](CO)[C@H](c3ccc(C#Cc4ccccn4)cc3)[C@H]2C1	-3.2*
CCC(=O)N1CC(=O)N2[C@@H](CO)[C@@H](c3ccc(C#Cc4cccnc4)cc3)[C@@H]2C1	2
CN(C)C(=O)c1ccc(-c2ccc([C@@H]3[C@@H](CO)N(C(=O)Cc4ccccn4)[C@H]3C#N)cc2)cc1	0.87
COc1ccc(NC(=O)N2CCCCN3[C@H](C2)[C@@H](c2ccc(-c4ccccc4C)cc2)[C@@H]3CO)cc1	-4.1*
SMILES	IDE exosite FP
CC(=O)N1[C@@H](CO)[C@H](c2ccccc2)[C@@H]1CN(C(=O)c1ccc(F)cc1)C(C)C	4.3
O=C1CN(S(=O)(=O)Cc2ccccc2)C[C@H]2[C@@H](c3ccc(C#Cc4ccccc4)cc3)[C@@H](CO)N12	-3.5*
CO[C@H]1CC[C@H]2CCN(C)C(=O)CCCN(C)C(=O)c3cc(C#N)ccc3OC[C@@H]1O2	0.19
Cc1ccccc1S(=O)(=O)N1[C@@H](C#N)[C@@H](c2ccccc2)[C@@H]1CO	4.3
N#C[C@@H]1[C@@H](c2ccc(C3=CCCCC3)cc2)[C@H](CO)N1S(=O)(=O)c1ccccc1	0.44
C/C=C/c1ccc([C@@H]2[C@H]3CN(Cc4ccc(C)cc4)CC(=O)N3[C@H]2CO)cc1	2
N#C[C@@H]1N[C@@H](CO)[C@H]1c1ccc(C#Cc2ccc(F)cc2)cc1	1.1
CN(C)CC(=O)N1CCCCN2[C@@H](CO)[C@H](c3ccc(/C=C/c4ccccc4)cc3)[C@@H]2C1	-6.5*
N#C[C@@H]1[C@H](c2ccc(C#Cc3ccccc3F)cc2)[C@H](CO)N1C(=O)C1CCOCC1	-6.4*
CS(=O)(=O)N1CC(=O)N2[C@H](CO)[C@H](c3ccc(C#CCc4ccccc4)cc3)[C@@H]2C1	0.97
CO[C@H]1CN(C)C(=O)c2cc(NC(C)=O)ccc2OC[C@@H](C)N(S(C)(=O)=O)C[C@@H]1C	0.62
O=C(Nc1ccc(F)cc1)N1CCCCN2[C@H](CO)[C@@H](c3ccc(C#Cc4ccccc4)cc3)[C@@H]2C1	3.6
COc1ccc(-c2ccc([C@@H]3[C@@H](CO)N4C(=O)CN(C(=O)c5ccccc5)C[C@H]34)cc2)cc1	-1.7
C[C@H]1CN([C@@H](C)CO)C(=O)c2cccc(NC(=O)c3nc4ccccc4s3)c2O[C@@H]1CN(C)C(=O)Nc1ccc2c(c1)OCO2	0.25
